Reference: PubChem BioAssay AID1159580 (chemical genetic matrix, 2015)
The whole screen tested about 5,500 compounds, of which about 2,000 (36%) were called active. Inconclusive results (about 18%) are left out. Cut-off read from the data, not from the text of the source: active = normalized growth mostly below about 0.91 (no sharp cut-off); inconclusive = no clear call, values can overlap the other calls; inactive = mostly above about 0.92. The list shows a part of the results.

Test: chemical genetic growth profiling, strain panel (AID 1159580);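 note: tested at 20 µM; growth read once vehicle control cultures reached saturation at 30 °C; 1 = growth at the plate median or of vehicle wells; lower values mean less growth of the strain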
Conditions: S. cerevisiae deletion strains, growth OD

Measured: normalized growth

C(=C\c1ccccc1)/CN1CCN(C(c2ccccc2)c2ccccc2)CC1
inactive: locus YAL040C, strain CLN3, hits give low values 0.995 | locus YCL061C, strain MRC1 (second series), hits give low values 0.992 | locus YMR307W, strain GAS1, hits give low values 0.998 | locus YNL153C, strain GIM3, hits give low values 0.851 | locus YNL197C, strain WHI3, hits give low values 1.11 | locus YNL224C, strain SQS1, hits give low values 1.02 | locus YOR083W, strain WHI5 (second series), hits give low values 0.99 | locus YPL055C, strain LGE1, hits give low values 1
active: locus YER002W, strain NOP16, hits give low values 1.09 [resistant]
